# Data taken from article PMC4336329 (PLoS ONE, 2015).
# In all, about 310,000 compounds went through this assay and about 14,000 (4.5%) showed an effect of 50% or more. The effect is printed as a negative number. What follows is part of a selection rich in strong results, with near analogues and random picks from the rest.
# Target: human ether-à-go-go-related gene (hERG) potassium channel (human, UniProt Q12809)
# Test: primary screen, population patch clamp on CHO cells stably expressing hERG; higher = less effect of the substance
# 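Note: peak tail current of the secondary pulse compared with the same well before compound.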
# Chain of human ether-à-go-go-related gene (hERG) potassium channel (Q12809 whole entry, looked up): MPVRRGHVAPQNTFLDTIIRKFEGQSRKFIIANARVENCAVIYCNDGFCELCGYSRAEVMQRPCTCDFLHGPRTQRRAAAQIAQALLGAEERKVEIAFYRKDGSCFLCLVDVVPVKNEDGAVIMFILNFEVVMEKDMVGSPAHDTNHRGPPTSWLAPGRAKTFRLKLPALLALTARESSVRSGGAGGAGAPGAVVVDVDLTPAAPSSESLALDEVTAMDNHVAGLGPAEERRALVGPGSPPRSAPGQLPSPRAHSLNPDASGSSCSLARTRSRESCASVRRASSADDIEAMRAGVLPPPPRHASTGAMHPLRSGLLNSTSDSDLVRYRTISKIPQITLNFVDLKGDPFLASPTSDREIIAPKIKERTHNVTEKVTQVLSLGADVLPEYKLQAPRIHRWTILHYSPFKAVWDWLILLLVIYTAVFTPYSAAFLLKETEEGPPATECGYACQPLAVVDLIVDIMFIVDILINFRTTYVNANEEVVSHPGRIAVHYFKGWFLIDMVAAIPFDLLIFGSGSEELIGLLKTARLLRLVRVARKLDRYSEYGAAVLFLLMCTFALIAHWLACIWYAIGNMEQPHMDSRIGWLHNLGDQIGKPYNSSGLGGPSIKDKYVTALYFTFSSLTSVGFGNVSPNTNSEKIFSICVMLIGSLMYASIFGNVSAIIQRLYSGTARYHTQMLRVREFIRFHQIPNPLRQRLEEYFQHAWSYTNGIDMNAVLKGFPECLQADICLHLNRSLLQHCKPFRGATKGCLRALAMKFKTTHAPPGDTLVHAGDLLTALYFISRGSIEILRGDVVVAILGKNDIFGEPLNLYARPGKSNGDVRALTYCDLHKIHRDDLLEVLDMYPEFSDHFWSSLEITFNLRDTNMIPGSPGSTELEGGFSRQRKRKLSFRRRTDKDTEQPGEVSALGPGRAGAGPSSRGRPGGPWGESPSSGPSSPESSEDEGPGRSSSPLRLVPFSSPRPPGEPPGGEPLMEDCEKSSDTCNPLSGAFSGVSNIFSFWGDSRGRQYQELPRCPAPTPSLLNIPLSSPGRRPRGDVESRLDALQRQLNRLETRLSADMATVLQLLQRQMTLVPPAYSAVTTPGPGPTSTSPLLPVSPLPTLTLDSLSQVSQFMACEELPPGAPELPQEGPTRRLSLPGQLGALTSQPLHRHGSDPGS
row,SMILES,"hERG current change (%, negative = inhibition) at 10uM [%]"
1,Cc1cccn2c(=O)c3cc(C(=O)NCC4CCCO4)c(=N)n(Cc4cccnc4)c3nc12 (stereo not drawn),-95.1
2,Cc1cc([N+](=O)[O-])nn1CC(=O)Nc1c(C)n(C)n(-c2ccccc2)c1=O,18.4
3,C/C(N)=C(/C#N)C(=O)COC(=O)[C@@H](NC(=O)c1ccccc1Cl)C(C)C,4.16
4,COc1ccc(-c2cc(C(F)(F)F)nc(SCC(=O)N(C)Cc3cnn(C)c3C)n2)cc1OC,-42.4
5,CCC(C)(C(=O)Nc1ccccc1C)N(C(=O)CNC(C)=O)c1ccc(C)cc1 (stereo not drawn),14.8
6,C=CCn1c(SCc2ccc(C#N)cc2)nnc1-c1ccc(C)cc1,-71.3
7,CCc1ccccc1NC(=S)NC1CC2CCC(C1)N2Cc1ccc(F)cc1 (stereo not drawn),-42
8,COc1ccc2oc(=O)c(C(=O)Nc3ccccc3O)cc2c1,8.79
9,CCOC(=O)c1[nH]c(C)c(C(=O)N2CCc3ccccc32)c1C,-12.6
10,CC1CCN(C(=O)C2CCCCN2S(=O)(=O)c2cccc([N+](=O)[O-])c2)CC1 (stereo not drawn),1.35
11,COc1ccc(CC(NC(C)=O)C(=O)NC2CCN(C(=O)Nc3ccccc3Cl)CC2)cc1OC (stereo not drawn),12.7
12,O=C(Nc1ncc2c(n1)CC(c1ccc(Cl)cc1)CC2=O)c1ccco1 (stereo not drawn),-71.6
13,O=C(O)COc1ccc(Br)cc1/C=N\Nc1ccccn1,15.2
14,Cc1nnc(SCC(=O)NCc2ccccc2)[nH]c1=O,-7.09
15,CN1CCN(c2ccc(NC(=O)c3ccc(Br)o3)cc2)CC1,-16.2
16,COc1ccc(N(CC(O)Cn2c3ccccc3c3ccccc32)S(=O)(=O)c2ccccc2)cc1 (stereo not drawn),3.8
17,O=C(CSc1nnnn1-c1ccccc1)N1CCN(C(=O)c2ccco2)CC1,-49.4
18,Cc1ccn(CCNC(=O)C2CCC(=O)N(CCc3ccc(Cl)cc3)C2)n1 (stereo not drawn),-55.3
19,O=C(O)c1cc(S(=O)(=O)N2CCCCCC2)ccc1Cl,20

row,SMILES,"hERG current change (%, negative = inhibition) at 10uM [%]"
1,CCC(Oc1ccccc1)C(=O)N1CCC(C(N)=O)CC1 (stereo not drawn),15.8
2,C/C(=N\NC(=O)CNC(=O)c1ccc(Br)cc1)c1ccco1,5.38
3,CCOC(=O)c1ccc(CNC(=O)CCC(=O)O)cc1,4.15
4,Cc1nc2sc3c(c2c(=O)o1)CCC3,4.18
5,CC(=O)c1ccc(OCCCN2CCCCC2)cc1.O=C(O)C(=O)O,-22.2
6,O=[N+]([O-])c1ccccc1N(CC1CO1)S(=O)(=O)c1ccccc1 (stereo not drawn),2.02
7,O=C(NCc1ccc(F)cc1)c1ccc2c(=O)n3c(nc2c1)CCCCC3,-36.7
8,CC(C)NC(=O)CSc1ncccc1-c1nc2ccccc2[nH]1,-17.1
9,Cc1ccccc1CN(c1ccc(C(=O)N/N=C/c2ccc(OCC(N)=O)cc2)cc1)S(C)(=O)=O,5.85
10,CCCn1c(SCC(=O)NC2CCCCC2)nnc1-c1ccco1,-20.3
11,COc1ccc(Cl)cc1NC(=O)CN(C)C(=O)CCCNC(=O)c1ccc(Cl)cc1,-55.4
12,O=S(=O)(Nc1ccc2c(c1)OCCO2)c1cccc2nsnc12,-11.2
13,COc1ccc(-c2cn(CCO)c(-c3ccc(Cl)nc3)n2)cc1,-9.71
14,Cc1ccc(-n2c(SCC(=O)O)nc3c(sc(=S)n3-c3ccc(C)c(C)c3)c2=O)cc1,14
15,C/C(=N\OCc1ccc(C#N)cc1)c1ccccc1,12.1
16,COc1ccc(-c2cccc(NS(=O)(=O)c3ccc([N+](=O)[O-])cc3)c2)nn1,-15.2
17,COc1ccc(OC)c(C2C3CN(C(C)C)CC=C3C(C#N)=C(N)C2(C#N)C#N)c1 (stereo not drawn),-16.2
18,Cc1oc(-c2ccc(Cl)cc2)nc1CN1CCCC(C(=O)NCc2ccccn2)C1 (stereo not drawn),-67.8
19,CC(C)C(=O)N1CCN(c2ccccc2NC(=O)COc2ccccc2)CC1,-57.6

row,SMILES,"hERG current change (%, negative = inhibition) at 10uM [%]"
1,Cc1cc(NC(=O)Cn2nnc(-c3ccccc3N)n2)no1,11.8
2,Cc1cccc(OCC(=O)Nc2ccc3c(c2)nc(CCN2CCN(c4ccccn4)CC2)n3C)c1,-79.5
3,COc1ccc(Cl)cc1C(=O)C1CCCN(Cc2cnc(N3CCOCC3)s2)C1 (stereo not drawn),-57.6
4,CCCCCCCCCCOC(=O)Cn1c(COc2ccc(C)cc2)[n+](C)c2ccccc21.[Cl-],-74.9
5,CNC(=O)Oc1ccc2c(c1)C(=O)c1ccccc1CO2,6.76
6,CC[n+]1ccc(/C=C/c2c[nH]c3ccccc23)cc1.[Cl-],-6.54
7,CC1CCCCN1C(=O)c1ccc(COc2ccc([N+](=O)[O-])cc2)o1 (stereo not drawn),-69.9
8,Cc1csc2c(NC3CCN(Cc4ccccc4)CC3)ncnc12,-31.8
9,COc1ccc(-c2oc3ncnc(NCCN4CCOCC4)c3c2-c2ccc(OC)cc2)cc1,2.75
10,O=C(Nc1ccc(F)cc1)C(c1ccccc1)N1CCN(S(=O)(=O)c2ccccc2)CC1 (stereo not drawn),-5.63
11,CCOc1cc(CN2CCCCCC2)ccc1OC,-3.28
12,CCN(CC)C(=O)CSc1nc2ccccc2c(=O)[nH]1,12.5
13,Cc1ccc(CNC(=O)CN(c2cccc([N+](=O)[O-])c2)S(C)(=O)=O)cc1,0.796
14,COc1cc(OC)cc(C(=O)OCCCOC(=O)c2cc(OC)cc(OC)c2)c1,24.6
15,CCC(CC)C(=O)N1CCN(c2ccccc2)CC1,-2.08
16,O=C(COc1ccc2c3c(c(=O)oc2c1)CCC3)Nc1ccc(CCO)cc1,21.2
17,CCn1c(NCc2cccc(OC)c2OC)nc2ccccc21,-21
18,O=[N+]([O-])c1ccccc1-n1cnc2ccccc21,-18.2
19,O=C(Nc1ccc(C(=O)N2CCN(c3ccccn3)CC2)cc1)c1ccc(Br)o1,-66.7
